PubChem BioAssay (NCI)
Values joined by “and” are separate entries in the source; they are usually repeats but may differ in a detail not shown here. Identical values can stand only once. About 83,000 compounds went through this panel and 20% of them were active in at least one assay; those are over-represented in the sample as a whole.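 Interpretation: 100, growth as untreated; towards 0, rising growth inhibition; 0, no net growth; 0 to -100, cell death. Compounds scoring below 10 were considered active.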 Active and inactive are the calls of the source.

test system: MOLT-4 leukemia; experiment: NCI-60 one-dose screen, 48 h (100 = growth as untreated, 0 = no growth, -100 = all killed); conditions: 1 µM
Procedure: Growth inhibition of the MOLT-4 human tumor cell line is measured as a screen for anti-cancer activity. Cells are grown in 96 well plates and exposed to the test compound for 48 hours. Compounds are tested at a single concentration, which is 10^-5 M for most compounds. The reported endpoint is percent growth (GI% or GIPRCNT), where numbers from 0 - 100% represent growth inhibition, and numbers from -100% - 0 represent cell death. For example, a value of 40 represents 60% growth inhibition. A value of 0 means no net growth occurred over the course of the experiment. A value of -40 indicates 40% of cells at the beginning of the experiment died by the end of the experiment. A value of -100 means all cells are dead at the end of the experiment.
NCI-60 Human Tumor Cell Lines Screen was performed using the standard one-dose NCI protocol, which is described in more detail at https://dtp.cancer.gov/discovery_development/nci-60/default.htm.
Compounds with GIPRCNT values below 10 were considered active. Activity score was based on GIPRCNT using the following formula: […]
Score is 0 for GIPRCNT values of 100 or above, 50 for GIPRCNT values of 0, and 100 for GIPRCNT values of -100.

Structure (SMILES)	growth
CNC(=O)c1cc(Oc2ccc(CC(=O)Nc3cc(C(C)(C)C)nn3C)cc2)ccn1	78% (inactive)

same assay, conditions: 10 µM

Structure (SMILES)	growth
CC#C[C@]1(O)CC[C@H]2[C@@H]3CCC4=CC(=O)CCC4=C3[C@@H](c3ccc4c(c3)OCO4)C[C@@]21C	69.2% (inactive)
O=C(O)c1sccc1O	46.1% (inactive)
CC(C)(C)c1cc(NC(=O)Cc2ccc(-c3cnc4cc(-c5cnn(CCN6CCOCC6)c5)ccc4n3)cc2)no1	13.8% (inactive)
CNC(=O)c1cc(Oc2ccc(CC(=O)Nc3cc(C(C)(C)C)nn3C)cc2)ccn1	-64.3% (active)

same assay, conditions: 10 µM unless noted

Structure (SMILES)	growth
COc1ccc2ccccc2c1/C=N/N1CCCCC1	88.3% (inactive)
CC(=O)Nc1ccc2cc3ccc(NC(C)=O)cc3nc2c1	54.9% (inactive) and 74.7% (inactive)
Nc1ncnc2c1ncn2C1CC(O)C(CO)O1 (stereo unspecified)	114% (inactive) and 92.3% (inactive)
CC1=NN(c2ccccc2)C(=O)C1C(=O)c1ccccc1 (stereo unspecified)	95.8% (inactive)
CC(=O)Nc1ccc(O)cc1	102% (inactive) and 100% (inactive)
CCN(CC)CCNc1cc(-c2cccc(OC(F)(F)F)c2)nc2ccc(N3CCCC3)cc12	-19.7% (active) and -14.3% (active) and 3.16% (active)
N/C(=N\N=C\c1ccc2c(c1)OCO2)N/N=C\c1ccc2c(c1)OCO2	95.4% (inactive) and 50.3% (inactive)
O=S(=O)(Nc1ccccc1)C1CCCCC1	83% (inactive) and 92.4% (inactive)
COc1ccc(-c2cn[nH]c2-c2cc(OC)c(OC)c(OC)c2)cc1N	16.3% (inactive) and 23.4% (inactive)
O=C(/C=C\c1ccnc2ccccc12)c1ccc([N+](=O)[O-])cc1	63.1% (inactive) and 49.3% (inactive)
CN(C)CCCNC1=C(Cl)C(=O)c2ccccc2C1=O	57% (inactive) and 79.3% (inactive)
CCC(C)C1(C2CCCC2)NC(=O)NC1=O (stereo unspecified)	91.2% (inactive) and 106% (inactive)
CC(C)Cc1ccc(C(C)C(=O)NCc2ccc(Cn3c(=O)sn(CCCCl)c3=O)cc2)cc1 (stereo unspecified)	90.4% (inactive) and 0.866% (active)
Cc1ccc(-c2noc(CC(=O)c3ccc([N+](=O)[O-])cc3)n2)cc1	90.5% (inactive)
CC(=O)NC(Cc1ccccc1)C(=O)Oc1ccc2ccccc2c1 (stereo unspecified)	111% (inactive) and 102% (inactive)
Nc1ccc2ccc(N)cc2c1	76.8% (inactive)

Structure (SMILES)	growth
O=C=NC(c1ccccc1)(c1ccccc1)c1ccccc1	92.2% (inactive)
COc1cc(/C=N/Nc2nc3c([nH]2)c(=O)n(C)c(=O)n3C)ccc1O	87.9% (inactive) and 97.5% (inactive)
Cc1ccc2nc3c(nc2c1)-c1cccc2cccc-3c12	80.1% (inactive)
CC(CN=Cc1ccccc1O)N=Cc1ccccc1O (stereo unspecified)	120% (inactive) and 93.3% (inactive)
Oc1c(Cl)cc(Cl)cc1Sc1cc(Cl)cc(Cl)c1O	38.7% (inactive) and 16.2% (inactive) and 91% (inactive)
CN(C)c1ccc(C(=C2C=CC(=[N+](C)C)C=C2)c2ccccc2Cl)cc1	-26.3% (active) and 5.09% (active)
N=C1N=C(N)CS1	99.1% (inactive)
COc1cc2c(c(OC)c1OC)-c1ccc(OC)c(=O)cc1[C@@H](NC(C)=O)CC2	7.82% (active) and 6.6% (active) and 6.73% (active)
CC(C)N=c1cc2n(-c3ccc(Cl)cc3)c3ccccc3nc-2cc1Nc1ccc(Cl)cc1	6.96% (active) and 15.3% (inactive) and -11.7% (active)
O=[N+]([O-])c1ccc(Oc2ccccc2)cc1	96.5% (inactive) and 92.6% (inactive)
CC(=O)Nc1cccc2c1CCCC2	104% (inactive) and 102% (inactive)
Cc1c(Cl)cccc1NCN1C(=O)c2ccccc2C1=O	116% (inactive)
Cc1n[nH]c(=O)n(/N=C\c2c[nH]c3ccccc23)c1=O	91.6% (inactive)
C/C(=N\NC(=O)c1ccncc1)c1ccccc1O	7.82% (active) and 10.7% (inactive)
CC(O)Cn1cnc2c1c(=O)n(C)c(=O)n2C (stereo unspecified)	98.3% (inactive)
CNC(=O)c1ccc(C)c(-n2c(C)cc(OCc3ccc(F)cc3F)c(Br)c2=O)c1	78.8% (inactive) and 91.8% (inactive)

same assay, conditions: 30 µM

Structure (SMILES)	growth
CC(C)(C)c1cc(NC(=O)Cc2ccc(-c3cnc4cc(-c5cnn(CCN6CCOCC6)c5)ccc4n3)cc2)no1	10.8% (inactive)
CNC(=O)c1cc(Oc2ccc(CC(=O)Nc3cc(C(C)(C)C)nn3C)cc2)ccn1	65.6% (inactive)

same assay, conditions: 100 µM

Structure (SMILES)	growth
CC#C[C@]1(O)CC[C@H]2[C@@H]3CCC4=CC(=O)CCC4=C3[C@@H](c3ccc4c(c3)OCO4)C[C@@]21C	-7.79% (active)
O=C(O)c1sccc1O	17.4% (inactive)
